Compound activity deposited in PubChem by National Center for Advancing Translational Sciences (NCATS).
Pf growth 48h: P. falciparum growth inhibition at 48 hours (one generation); 310,000 compounds, 5.9% hits; P. falciparum luciferase growth in erythrocytes, 48 h; Potency, µM (series often up to 28.7 µM), hits mostly inhibitors
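Luciferase-expressing parasites in RBCs, 2% Hct / 0.1% parasitemia final; RPMI 1640 + 0.5% Albumax; 37 C, 5% CO2, one generation; luminescence read-out, lower signal = inhibition.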
CHX counter: affects cycloheximide protein synthesis inhibition readout, counter-screen | cell reporter, cycloheximide protein synthesis inhibition counterscreen | max response, % | 300,000 compounds, 12% hits; in the data active = max response mostly above about 13%, no sharp cut-off; inactive = mostly below about 14%; also: read at 38.3 µM for the half of the compounds with a filed dose
Pf growth 96h: inhibits malaria parasite growth, 96 h; P. falciparum luciferase reporter growth, 96 h; Potency, µM (doses to about 28.7 µM), usual class: inhibitors; 320,000 compounds, 6.9% hits
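Delayed-death screen, second-generation endpoint: infected erythrocytes, 2% hematocrit, 0.05% parasitemia final; 96 hours at 37 C, 5% CO2; luciferase detection reagent; luminescence decrease equals reduced growth.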
NS1 inh: inhibitors of influenza NS1 protein function | Potency, µM (highest dose often 46.1 µM) | 270,000 compounds, 0.4% hits; calls by dose curve; also: actives are rising curves; nearly all actives have a fitted effect of over 50% in size
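S. cerevisiae expressing influenza A NS1, grown in glucose, washed, then diluted 1:100 into pH 6.0 -URA galactose medium with 23 nl compound. Growth recovery read as OD600; NS1-free strain serves as control.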
Sm TGR inh: S. mansoni TGR enzyme inhibition | 360,000 compounds, 3% hits | AID 485364 | purified TGR, DTNB reduction, TNB absorbance 405 nm | Potency, µM (highest dose often 114 µM), most hits filed as inhibitors; also: nearly all actives have a fitted effect of over 60% in size
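Kinetic colorimetric format: TGR-catalysed, NADPH-driven DTNB reduction monitored via TNB absorbance. Enzyme dispensed at 20 nM; compound exposure 15 min at room temperature before reaction start.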
Shiga inhibitor: inhibitors of Shiga toxin in Vero cells; inhibition, % at 38.7 µM; AID 2315; 290,000 compounds, 9.2% hits; Vero cells, Shiga toxin protein synthesis inhibition reporter; in the data active = inhibition mostly above about 28%, no sharp cut-off; inactive = mostly below about 43%
Of the large screens only hits and unclear results are named; the others gave an inactive call. Compounds with a hit are over-represented: about 21% of the library has one in this group of screens. Unless noted, calls follow the shape of the dose curve; as a rule, active = well fitted curve in the direction sought with a large enough effect; inconclusive = small, poorly fitted or top-dose-only effect, or another doubt; inactive = no such curve, though single readings can be large; an effect the other way counts as inactive or inconclusive.

CCOC(=O)CCn1nc(C)c2c(C)n(-c3ccccc3)nc2c1=O	none (no result: Pf growth 48h, CHX counter, Pf growth 96h, NS1 inh, Shiga inhibitor)
Cc1cc(Cl)ccc1NC(=O)c1ccc2c(c1)OCO2	CHX counter 26, Shiga inhibitor 77
Cc1ccc(S(=O)(=O)N(Cc2n[nH]c(=S)n2-c2ccccc2)c2ccccc2)cc1	Pf growth 48h 2.33µM, Pf growth 96h inconclusive
CCCCN1CC(=O)N2Cc3[nH]c4ccccc4c3C[C@H]2C1=O	none
COc1cccc(-c2cn3nc(C)c(C)nc3n2)c1	CHX counter 41.3, Sm TGR inh inconclusive, Shiga inhibitor 167.2
CC(Nc1ccc(-c2nc(-c3ccncc3)no2)cc1[N+](=O)[O-])c1ccccc1 (configuration not stated)	none (no result: Pf growth 48h, CHX counter, Pf growth 96h, NS1 inh, Shiga inhibitor)
CCOc1cccc(C2c3c(oc4cc(C)c(C)cc4c3=O)C(=O)N2c2nc(C)c(C)s2)c1 (configuration not stated)	none (no result: Pf growth 48h, CHX counter, Pf growth 96h, NS1 inh, Shiga inhibitor)
CN(Cc1c(F)cccc1Cl)C(=O)CCc1c[nH]c2ccccc12	Pf growth 96h inconclusive
O=C(c1ccc([N+](=O)[O-])cc1)N1CCN(C(=O)C2CCCCC2)CC1	none
Cc1ccc(-c2noc(CCC(=O)Nc3cccc(C#N)c3)n2)cc1	Pf growth 48h inconclusive, CHX counter 33.8, Pf growth 96h inconclusive, Shiga inhibitor 33.7
C=C(C)C(=O)Nc1ccc2c(c1)OCCOCCOCCO2	none
COc1cc(OC)c(N(C)C(=O)c2c(C)oc3ncnc(N4CCCCC4)c23)cc1Cl	none (no result: Pf growth 48h, CHX counter, Pf growth 96h, NS1 inh, Shiga inhibitor)
COc1ccc(-c2nc(CSc3nncn4c3cc3oc(C)cc34)c(C)o2)cc1	none (no result: Pf growth 48h, CHX counter, Pf growth 96h, NS1 inh, Shiga inhibitor)
O=C1C(Nc2ccccc2)=CC(c2ccc(O)cc2)N1c1ccccc1 (configuration not stated)	CHX counter 28, Pf growth 96h inconclusive, Shiga inhibitor 45
Cn1cc([N+](=O)[O-])c(C(=O)Nc2nccs2)n1	CHX counter 30
CC(C)(C)N1C(=O)c2ccc(C(=O)Nc3ccc(O)cc3)cc2C1=O	CHX counter 23, Shiga inhibitor 46
CCCN1CN=C(Nc2nc3ccccc3o2)NC1	CHX counter 32.3, Shiga inhibitor 129.5
N#CC1=C2SCN(c3ccccc3)CN2C(=O)CC1c1ccccc1Cl (configuration not stated)	Pf growth 96h inconclusive, Sm TGR inh 22µM (no result: Pf growth 48h)
CCNC(=O)NC(=O)C(C)SCc1ccccc1C (configuration not stated)	Pf growth 96h 6.6µM
Cc1cc(C)c2c(CN3CCC(C)CC3)cc(=O)oc2c1C	Pf growth 48h inconclusive
COc1ccc(C(C(=O)NCc2ccccc2)N(Cc2ccc3c(c2)OCO3)C(=O)c2cnccn2)cc1 (configuration not stated)	none (no result: Pf growth 96h)
COc1ccc(CCNC(=O)c2cc3c(=O)n4cccc(C)c4nc3n(CC3CCCO3)c2=N)cc1 (configuration not stated)	Pf growth 48h 1.5µM, Pf growth 96h inconclusive
COc1ccc(CN2C(=O)N(c3ccc(F)cc3)C(=O)C2CC(=O)Nc2ccccc2)cc1 (configuration not stated)	none (no result: Pf growth 48h, CHX counter, Pf growth 96h, NS1 inh, Shiga inhibitor)
CCc1ccc(N(CC(=O)N2CCCCCC2)S(C)(=O)=O)cc1	Pf growth 96h inconclusive
COc1ccc(CNC(=O)C2CCCN2C(=O)NCc2ccccc2)cc1 (configuration not stated)	Pf growth 48h inconclusive
O=C(NCc1cccnc1)c1nc(-c2ccccc2)n(-c2ccccc2)n1	Pf growth 96h 3.3µM
O=c1c2oc3ccccc3c2[nH]c(=S)n1-c1ccccc1	none
CCC(C)(C)C(=O)Nc1nnc(CCc2ccccc2)s1	CHX counter 39, Shiga inhibitor 80
Cn1nc(-c2ccc(Cl)cc2)nc2c(=O)n(C)c(=O)nc1-2	Pf growth 48h inconclusive, Pf growth 96h 0.93µM, Sm TGR inh inconclusive, Shiga inhibitor 22
COc1ccccc1NC(=O)CN(c1cc(C)cc(C)c1)S(=O)(=O)c1c(C)[nH]c(=O)[nH]c1=O	none (no result: Pf growth 48h, CHX counter, Pf growth 96h, NS1 inh, Shiga inhibitor)
COc1ccccc1N1CCN(C(=O)CCc2nnc3ccc(N4CCC(C)CC4)nn23)CC1	Pf growth 48h 10µM
COC(=O)C1=NNC2C(=O)N(C3CCCCC3)C(=O)C12 (configuration not stated)	Pf growth 96h 3.3µM
COCCCN1C(=O)C2C(C(=O)Nc3cc(C)cc(C)c3)C3C=CC2(O3)C1C(=O)NC1CCCCC1 (configuration not stated)	Pf growth 96h inconclusive, Sm TGR inh 40µM
CC(=O)N(c1ccccc1)c1nnc(-c2cnc(C)cn2)s1	CHX counter 28.8, Shiga inhibitor 68.3
COc1ccc(CNC(=O)CC(C)S(=O)(=O)c2ccc3c(c2)NC(=O)CO3)cc1 (configuration not stated)	Pf growth 96h inconclusive
CN1C(=O)C(O)(CC(=O)/C=C/c2ccco2)c2cc(Br)ccc21 (configuration not stated)	Pf growth 48h inconclusive, Pf growth 96h inconclusive, Sm TGR inh 18µM
CCS(=O)(=O)N1CCN=C1SCc1ccc(F)cc1	none
Cc1cc(=O)nc2c3ccccc3n(CC(=O)Nc3ccccc3Br)n12	Pf growth 48h inconclusive, Pf growth 96h inconclusive
CC(C)(C)c1ccc(S(=O)(=O)NCc2ccccn2)cc1	CHX counter 18
COc1ccc(OC)c(N(C(=O)c2snc(C(N)=O)c2N)C(C(=O)NCc2ccccc2)c2ccc(O)cc2)c1 (configuration not stated)	Pf growth 48h 10.4µM, Pf growth 96h 13.1µM
N#C/C(=C\c1ccc(-c2cccc(Cl)c2)o1)C(=O)Nc1cccc(C(F)(F)F)c1	none (no result: Pf growth 48h, CHX counter, Pf growth 96h, NS1 inh, Shiga inhibitor)
Cc1ccc(C(=O)/C=C/Nc2cccc([N+](=O)[O-])c2)o1	CHX counter 64, Pf growth 96h inconclusive, Shiga inhibitor 63
CC(C)(C)c1ccc(/C=N/OCC(=O)NCc2ccc(F)cc2)cc1	Pf growth 48h inconclusive, Pf growth 96h inconclusive
CC(=O)N(C)C(c1ccc(N(C)C)cc1)c1nnnn1-c1c(C)cccc1C (configuration not stated)	Pf growth 48h 5.2µM, Pf growth 96h 5.2µM
O=C(CCN1C(=O)/C(=C/c2cccs2)SC1=S)Nc1ccccn1	Pf growth 48h inconclusive, Pf growth 96h inconclusive (no result: NS1 inh)
CC(C)CC(=O)Nc1ccc(C(=O)Nc2cccc(O)c2)cc1	CHX counter 32.3, Pf growth 96h inconclusive, Shiga inhibitor 73.5
O=C(C(=O)N1CCN(c2ccc([N+](=O)[O-])cc2)CC1)c1cn(CC(=O)N2CCOCC2)c2ccccc12	Pf growth 96h inconclusive
CCN1CCN(CC(=O)N2CCCC(C(=O)c3ccc(Oc4ccccc4)cc3)C2)CC1 (configuration not stated)	Pf growth 48h inconclusive, CHX counter 24.9, Pf growth 96h inconclusive, Shiga inhibitor 55.6
O=c1nc(N2CCCC2)nc(Nc2ccccc2)[nH]1	Pf growth 96h 15µM
COC(=O)c1ccc(NC(=O)C(C)Sc2nc(=O)cc(N)n2CCc2ccccc2)cc1 (configuration not stated)	none (no result: Pf growth 48h, CHX counter, Pf growth 96h, NS1 inh, Shiga inhibitor)
